Consider four compounds from PubChem BioAssay.

Where “and” joins values, the source holds several entries; their conditions need not be identical. Identical values can stand only once. Calls of active or inactive are those of the source.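 The calls were made as follows, unless noted: active = normalized viability below 100% at a tested concentration; inactive = the rest.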

What is called remaining activity is the signal under treatment as a percentage of the control signal. The viability is a read-out of living cells in per cent, often relative to untreated cells.

The nature of experiment [1]: hESC survival regulators, cell-based (AID 493140; call rule not given here;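 also: cells exposed to compounds for four days before counting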). Particulars: human embryonic stem cell survival screen; stronger effect = higher value.
In experiment [2] the test system is Aerobactin synthetase IucA (Klebsiella pneumoniae). Kind of experiment: IucA aerobactin synthetase inhibitors, biochemical, Tocris library, absorbance (AID 1345561; call rule not given here;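 also: 100% = enzyme without compound and 0% = no enzyme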). Particulars: purified IucA enzyme assay, absorbance (OD) read-out; stronger effect = lower value;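 tested at 8 µM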.
Experiment [3] can be described thus: sensitizers of A549 cells to miR-34 induction, primary screen, imaging, A549 dox-inducible miR-34, nuclei and caspase counts (AID 1347080;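 active = compounds whose cell count with miR-34 switched on is under 0.7 times the count with it off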). Particulars: A549 miR-34 inducible, Hoechst nuclei count, 48 h.
Experiment [4] can be described thus: inhibitors of Cryptococcus chitosan production, flow cytometry, Cibacron Brilliant Red staining (AID 1347148; call rule not given here;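 also: compound exposure lasted three days at 37 degrees C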). Particulars: Cryptococcus neoformans chitosan, stronger effect = lower value; at 10 µM unless noted. In general terms: In flow cytometry, cells or beads pass a laser one at a time.
A short description of experiment [5]: viability rescue of complex I mutant cybrids, primary screen, cell-based, galactose medium, ATP luminescence (AID 1645843;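 active = z-score of at least 1.8 in each of two replicates, scored against plate mean and spread of sample wells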;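 also: positive z means more ATP and so rescue of galactose-driven cybrid death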). Particulars: complex I mutant cybrid cells, 72 h, stronger effect = higher value.
Experiment [6] is described as follows: phospholipid biosynthesis inhibitors in animal cells, primary screen, cell-based, LOPAC library, screen 4 (AID 1347384; call rule not given here). Particulars: phospholipid biosynthesis inhibition screen, at 10 µM.
Experiment [7] in a line: modifiers of HSF1 nuclear foci, imaging, Selleck Cancer Library (AID 1347162; in the data active = plate-normalised HSF1 focus index below about 0.46). Particulars: human cells, at 10 µM; SSMD: measured here: HSF1 foci SSMD mean; cell count: measured here: cell number; plate-normalised HSF1 focus index: stronger effect = lower value.
The nature of experiment [8]: survival rescue of mitochondrial mutant cells in low glucose, primary screen, MELAS cybrids, Rieske KO mouse fibroblasts, CellTiter-Glo (AID 1508586;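 active = mean z-score across replicates of 1.96 or higher in either the MELAS or the Rieske mutant cell line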;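 also: z relative to plate mean and SD of compound and empty wells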). On the technique in general: Cellular ATP, detected with luciferase, serves as a proxy for viable cell number.
Experiment [9] is described as follows: ovarian cancer cell viability with rucaparib, profiling panel, oncology-focused library, rucaparib conditional (AID 1508598). Particulars: patient-derived ovarian cancer cells, CellTiter-Glo viability, 144 h, stronger effect = lower value.
Setting [10] is: stronger effect = lower value, cell number ratio, induced over uninduced.
[11] abbreviates: measured here: relative caspase fold change +Dox/-Dox.
The mark [12] stands for this setting: measured here: total cells with miR-34 induction, stronger effect = lower value.
[13] abbreviates: measured here: total cells without miR-34 induction.

Take `COc1cc(/C=C(\C#N)C(N)=O)cc(CSc2nc3ccccc3s2)c1O`: the survival in experiment [1] was 114 (inactive). Further, the remaining activity in [2] was 115% (inactive). Besides, the fold change is 0.859 (inactive) and 0.896 (inactive) in experiment [3] (setting [10]); 1.08 and 1.29 in experiment [3] (setting [11]). In addition, the cell count in experiment [3] (setting [12]) was 4790 and 8180; in experiment [3] (setting [13]), 5570 and 9130. The fold fluorescence in experiment [4] was 9.44 [at 125.8 µM] (inactive). In experiment [5], the z-score was 5.03 (active).

Regarding `CC(C)(C)c1cc(O)c(C(C)(C)C)cc1O`, the remaining activity in experiment [2] was 129% (inactive). For the same compound, the fold change is 1.1 (inactive) and 0.907 (inactive) in experiment [3] (setting [10]); 1.08 and 0.716 in experiment [3] (setting [11]). Moreover, the cell count in experiment [3] (setting [12]) is 1530 and 6190; in [3] (setting [13]), 1390 and 6820. In addition, the fold fluorescence in experiment [4] was 11.1 [at 224.9 µM] (inactive). The z-score in experiment [5] was -0.7 (inactive).

For the compound `CCN(CC)CCCCNc1ncc2cc(-c3c(Cl)cccc3Cl)c(NC(=O)NC(C)(C)C)nc2n1`, the remaining activity in experiment [2] is 131% (inactive). Also, the fold change in [3] (setting [10]) was 0.841 (inactive) and 1.42 (inactive); in [3] (setting [11]), 1.06 and 1.08. The cell count in [3] (setting [12]) was 938 and 569; in experiment [3] (setting [13]), 1110 and 401. In addition, the result in experiment [6] was inactive. Also, in experiment [5], the z-score is -0.7 (inactive) and -1 (inactive).

For `CC(NC(=O)c1ccccc1N=Cc1c(O)ccc2ccccc12)c1ccccc1` (stereo not given), in [2], the remaining activity is 102% (inactive). The fold change is 0.954 (inactive) and 0.917 (inactive) in experiment [3] (setting [10]); 0.477 and 1.5 in experiment [3] (setting [11]). Moreover, the cell count was 7190 and 7160 in [3] (setting [12]); 7540 and 7810 in experiment [3] (setting [13]); 7320 in experiment [7]. In experiment [7], the SSMD stood at 1.72. For the same compound, the plate-normalised HSF1 focus index in [7] is 1.11 (inactive). For the same compound, the z-score in experiment [8] (MELAS cybrid survival, CellTiter-Glo 48 h, stronger effect = higher value) is -0.168 (inactive); in experiment [8] (Rieske KO mouse fibroblast survival, CellTiter-Glo 72 h), -0.189; in experiment [5], 0.205 (inactive). The viability in experiment [9] (at 0.000305 µM, OCI-C5x cells, with rucaparib 10 µM, 100% = cells with rucaparib alone) is 111% (inactive); in experiment [9] (at 0.000305 µM, OCI-C5x cells, without rucaparib) it was 99.9% (active); in [9] (at 0.000305 µM, OCI-P5x cells, with rucaparib 20 µM, 100% = cells with rucaparib alone), 102% (inactive); in [9] (at 0.000305 µM, OCI-P5x cells, without rucaparib), 90.3% (active); in [9] (at 0.00122 µM, OCI-C5x cells, with rucaparib 10 µM, 100% = cells with rucaparib alone), 122% (inactive); in [9] (at 0.00122 µM, OCI-C5x cells, without rucaparib), 121% (inactive). The viability was 103% (inactive) in experiment [9] (at 0.00122 µM, OCI-P5x cells, with rucaparib 20 µM, 100% = cells with rucaparib alone); 95.7% (active) in experiment [9] (at 0.00122 µM, OCI-P5x cells, without rucaparib); 119% (inactive) in experiment [9] (at 0.00488 µM, OCI-C5x cells, with rucaparib 10 µM, 100% = cells with rucaparib alone); 126% (inactive) in experiment [9] (at 0.00488 µM, OCI-C5x cells, without rucaparib); 106% (inactive) in experiment [9] (at 0.00488 µM, OCI-P5x cells, with rucaparib 20 µM, 100% = cells with rucaparib alone); 96.5% (active) in experiment [9] (at 0.00488 µM, OCI-P5x cells, without rucaparib). For the same compound, the viability in experiment [9] (at 0.0195 µM, OCI-C5x cells, with rucaparib 10 µM, 100% = cells with rucaparib alone) was 121% (inactive); in [9] (at 0.0195 µM, OCI-C5x cells, without rucaparib), 119% (inactive); in experiment [9] (at 0.0195 µM, OCI-P5x cells, with rucaparib 20 µM, 100% = cells with rucaparib alone), 114% (inactive); in experiment [9] (at 0.0195 µM, OCI-P5x cells, without rucaparib), 100% (active); in experiment [9] (at 0.0781 µM, OCI-C5x cells, with rucaparib 10 µM, 100% = cells with rucaparib alone), 112% (inactive); in experiment [9] (at 0.0781 µM, OCI-C5x cells, without rucaparib) it was 119% (inactive). Also, the viability was 108% (inactive) in [9] (at 0.0781 µM, OCI-P5x cells, with rucaparib 20 µM, 100% = cells with rucaparib alone); 102% (inactive) in experiment [9] (at 0.0781 µM, OCI-P5x cells, without rucaparib); 116% (inactive) in [9] (at 0.313 µM, OCI-C5x cells, with rucaparib 10 µM, 100% = cells with rucaparib alone); 118% (inactive) in experiment [9] (at 0.313 µM, OCI-C5x cells, without rucaparib); 108% (inactive) in [9] (at 0.313 µM, OCI-P5x cells, with rucaparib 20 µM, 100% = cells with rucaparib alone); 104% (inactive) in experiment [9] (at 0.313 µM, OCI-P5x cells, without rucaparib). Besides, the viability was 116% (inactive) in experiment [9] (at 1.25 µM, OCI-C5x cells, with rucaparib 10 µM, 100% = cells with rucaparib alone); 126% (inactive) in [9] (at 1.25 µM, OCI-C5x cells, without rucaparib); 115% (inactive) in [9] (at 1.25 µM, OCI-P5x cells, with rucaparib 20 µM, 100% = cells with rucaparib alone); 109% (inactive) in experiment [9] (at 1.25 µM, OCI-P5x cells, without rucaparib); 105% (inactive) in [9] (at 5 µM, OCI-C5x cells, with rucaparib 10 µM, 100% = cells with rucaparib alone); 143% (inactive) in experiment [9] (at 5 µM, OCI-C5x cells, without rucaparib). In addition, the viability in [9] (at 5 µM, OCI-P5x cells, with rucaparib 20 µM, 100% = cells with rucaparib alone) was 112% (inactive); in experiment [9] (at 5 µM, OCI-P5x cells, without rucaparib), 108% (inactive).
